NALP1 yeast inh = NALP1 inflammasome inhibitors in reconstituted yeast, colorimetric, S. cerevisiae, triplicate retest | S. cerevisiae NALP1/ASC/caspase-1 growth, X-gal OD620, 72 h | 280,000 tested, 0.61% active | inhibition, % at 10 µM | AID 2071, 2009; in the data active = inhibition mostly above about 24%, no sharp cut-off; inactive = mostly below about 32%
tim23-1 inh = growth inhibitors of tim23-1 mutant yeast, primary screen, luminescence, uHTS. S. cerevisiae tim23-1 growth, BacTiter-Glo luminescence, 24 h. inhibition, % at 20 µM. 330,000 tested, 1.3% active. AID 463212, 2010;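 active = growth inhibition of the mutant yeast at or above 50%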;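 note: temperature-sensitive mutant grown at 25 °C; plate controls were DMSO-treated mutant yeast for no effect and medium wells lacking yeast for full effect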
tim10-1 inh = growth inhibitors of tim10-1 mutant yeast, primary screen, luminescence, uHTS | S. cerevisiae tim10-1 ts strain growth, BacTiter-Glo, 24 h | inhibition, % at 20 µM | 330,000 tested, 2.2% active | AID 463190, 2010;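 active = inhibition of at least 40%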;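 note: mutant grown at 25 °C; 0% = DMSO wells with yeast and 100% = wells holding no yeast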
NALP3 yeast inh = NALP3 inflammasome inhibitors in reconstituted yeast, primary screen, luminescence, uHTS; 330,000 tested, 0.39% active; inhibition, % at 10 µM; Yeast reconstituted NLRP3/ASC/caspase-1, beta-gal luminescence, 24 h;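 active = inhibition of 50% or more; inactive = inhibition below 50%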;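 note: plate controls were induced DMSO wells for no effect and uninduced yeast grown without galactose for full effect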
TIM10 inh = growth inhibitors of isogenic TIM10 control yeast, primary screen, counter-screen for tim10-1 yeast inhibitor project, luminescence, uHTS. S. cerevisiae TIM10 strain growth, BacTiter-Glo luminescence, 24 h. inhibition, % at 10 µM. 330,000 tested, 1.4% active. AID 463195, 2010;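 active = inhibition of 40% or more at the single tested concentration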;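 note: wild-type TIM10 isogenic control strain grown at permissive 25 °C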
TIM10 conf = growth inhibitors of wild-type TIM10 yeast, confirmation, counter-screen for tim10-1 synthetic lethality project, single concentration, luminescence, S. cerevisiae; 4,600 tested, 63% active; AID 463215, 2010; S. cerevisiae tim10 strain growth, BacTiter-Glo luminescence, 24 h; inhibition, % at 10 µM; shares compounds with TIM10 inh;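 active = inhibition of yeast growth at or above a set limit in either of two replicates at 10 µM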;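 note: this counterscreen used the strain with wild-type TIM10; 0% = yeast with DMSO and 100% = medium wells lacking yeast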
Numbers without * were called inactive; . = no result shown. In the library only some 4.1% were active in any assay of this set; here they are far more common.

SMILES	NALP1 yeast inh	tim23-1 inh	tim10-1 inh	NALP3 yeast inh	TIM10 inh	TIM10 conf
CC(C)CCNS(=O)(=O)c1cc2c3c(c1)CCN3C(=O)CC2	23	11	22	6	10	.
Cn1c(/C(C#N)=C/c2cccc(O)c2)nc2ccccc21	41*	42	39	11	43*	36*
Cc1ccc(C)c(NC(=S)N/N=C/C(C)c2ccccc2)c1 (stereo unspecified)	-10	26	38	14	49*	26
CCc1ccc(OCC(=O)Nc2ncn[nH]2)cc1	14	13	4	10	0	.
CC(C)CCNC(=O)c1ccc(C2SCC(=O)N2Cc2ccco2)cc1 (stereo unspecified)	1	6	26	11	54*	2
O=C(Nc1nc(-c2ccco2)c(-c2ccco2)s1)C1CC(=O)N(c2ccc3c(c2)OCCO3)C1 (stereo unspecified)	21	19	17	11	23	.
CCCCCn1c(-c2ccco2)nc2nc3ccccc3nc21	39	40	13	26	33	.
CC1(c2ccc(OC(F)F)cc2)NC(=O)N(CC(=O)Nc2ccc(Cl)cc2F)C1=O (stereo unspecified)	13	-2	-25	8	6	.
COc1ccc(/C=C(\C#N)c2n[nH]c(Cn3cncn3)n2)cc1	4	4	11	17	4	.
CSc1nc2sc3c(c2c(=S)[nH]1)CC(C)(C)OC3	-12	40	37	12	43*	44*
O=C(CCN1C(=O)/C(=C\c2ccccc2)SC1=S)N1CCOCC1	-12	12	17	15	19	.
COC(=O)c1ccc(NC(=S)N2CCN(Cc3ccc(Cl)cc3)CC2)cc1	14	39	37	42	49*	36*
Cc1ccc(C)c(NC(=S)N2CCC(NC(=O)C3CCCCC3)CC2)c1	-1	0	-18	9	6	.
O=C(c1ccc([N+](=O)[O-])o1)N1CCN(c2nc3c(Cl)cccc3s2)CC1	.	6	24	39	56*	85*
Cc1cc(C)n(CC(=O)N2c3ccccc3Sc3ccc(C(F)(F)F)cc32)n1	26	40	39	-11	42*	27
O=[N+]([O-])c1cc(C(F)(F)F)ccc1NCCCCNS(=O)(=O)c1ccc(Cl)cc1	23	13	10	-5	-6	.
O=C(N/N=C/C=C\c1ccco1)c1ccccn1	-6	16	3	11	90*	2
CC1(C)CC2CC(C)(CN2S(=O)(=O)c2ccc(N)cc2)C1 (stereo unspecified)	6	40	39	-7	54*	28
N/C(=N\OC(=O)c1ccc2ccccc2c1)c1ccccc1Cl	26	15	36	26	84*	85*
COc1ccc(O)c(-c2cc(-c3cccc(Br)c3)n[nH]2)c1	7	-52	8	1	53*	62*
CC(=O)NC1C(Oc2ccccc2C)OC2COC(c3ccco3)OC2C1O (stereo unspecified)	31	-1	10	13	14	.
COc1cc(-c2nc3ccccn3c2/N=C/c2ccccc2)ccc1O	-10	18	29	16	14	.
O=C(NC(=S)Nc1ccccn1)c1cc(-c2ccccc2)nc2ccccc12	15	41	36	20	47*	6
CCN1C(=O)/C(=C/c2nc3ccccc3c(=O)[nH]2)c2ccccc21	12	.	.	.	.	.
Cc1cc(CC(C)C)n(-c2nc3ccccc3c(=O)n2OCc2ccccc2)n1	16	38	34	0	40*	37*
SMILES	NALP1 yeast inh	tim23-1 inh	tim10-1 inh	NALP3 yeast inh	TIM10 inh	TIM10 conf
CC(C)[C@H](NS(=O)(=O)c1cccc(Cl)c1)C(=O)OCC(=O)N1CCN(c2ccccc2)CC1	24	21	39	4	47*	-7
O=[N+]([O-])c1ccc(NCc2ccc(Cl)cc2)nc1	22	32	35	18	20	.
O=C(Nc1ccc(Cl)c(Cl)c1)N1CCSC1c1ccco1 (stereo unspecified)	3	34	24	21	48*	31*
COc1ccc(-n2c(SC(C)C(=O)Nc3ccc(NC(C)=O)cc3)nc3ccccc3c2=O)cc1OC (stereo unspecified)	3	3	9	0	7	.
CCCc1ccc(C#N)c(SC2CC(=O)N(c3ccc(OC)cc3)C2=O)n1 (stereo unspecified)	-5	10	6	12	10	.
CC(=O)n1cc(Nc2ccc([N+](=O)[O-])cc2)c2ccccc21	8	-19	4	7	-20	.
CC(C)(C)C(=O)O/N=C1/C(=O)N(c2ccccc2)c2ccccc21	-1	25	27	28	52*	61*
CN(CC(=O)Nc1ccccc1Cl)C(=O)COC(=O)c1cccs1	.	14	6	17	2	.
Cc1cc(NC(=O)CCCS(=O)(=O)c2nc(-c3cccs3)cc(C(F)(F)F)n2)no1	5	4	39	9	49*	37*
N/C(=N\OC(=O)c1cc([N+](=O)[O-])ccc1Cl)c1ccccn1	-19	28	19	5	10	.
Cc1c(/C=N/NC(N)=O)c2ccccn2c1C(=O)c1ccncc1	3	13	9	0	-8	.
N=c1oc2ccccc2cc1C(=O)Nc1cccc(F)c1	23	47	-16	4	40*	19
Cc1ccc(Oc2ccc(-c3nc(N)nc(N)n3)cc2)cc1	4	23	27	23	45*	-36
O=C1c2ccccc2-c2nnc(-c3ccc(F)cc3)cc21	-1	-3	-17	28	6	.
O=C(CSc1nc2ccccc2[nH]1)N=Nc1c(O)[nH]c2ccccc12	13	5	3	-6	8	.
CCC(C(=O)Nc1cccc(C(F)(F)F)c1)c1ccccc1 (stereo unspecified)	-2	29	39	-5	40*	47*
CCOC(=O)N1CCN(C(=O)c2ccc3c(c2)sc2nc(-c4ccc(OC)cc4)cn23)CC1	34	16	18	18	50*	44*
CCN(CC(=O)NC(C)(C)C)C(=O)CN1c2cccc3cccc(c23)S1(=O)=O	5	1	18	7	10	.
O=C1NC(=S)S/C1=C\c1coc2ccccc2c1=O	7	28	13	4	44*	25
Cc1cc(F)ccc1NCc1cc2c(cc1[N+](=O)[O-])OCO2	41	34	29	5	45*	41*
COc1cccc(C(=O)Nn2c(-c3cccs3)nc3ccccc3c2=O)c1OC	28	23	33	18	41*	35*
Cc1cccc(-n2nc3c(c2NC(=O)c2ccc4c(c2)OCO4)CS(=O)(=O)C3)c1C	21	2	4	9	1	.
OC(c1ccc(Cl)cc1)C(O)c1nc2ccccc2[nH]1 (stereo unspecified)	-9	16	14	-11	4	.
CC(=O)Nc1ccc(NC(=O)C(C)OC(=O)[C@@H]2CCCN2C(=O)c2cccs2)cc1 (stereo partly specified)	.	2	2	17	1	.
COc1ccc(N2C(=O)CC(Sc3nc(C)cc(C)c3C#N)C2=O)cc1 (stereo unspecified)	1	31	30	5	42*	28*

Bioassay records deposited in PubChem BioAssay by Sanford-Burnham Center for Chemical Genomics.
